The record followed here is PubChem BioAssay.

A short description of test [1]: optical density shifts of acrAB sulA E. coli – strain DRC41, OD650, 48 h, E. coli filamentation inducer project, primary screen (AID 1152).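 Note: E. coli MC1000 strain DRC41 lacking acrAB efflux pump and sulA.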 The following applies: higher = more signal, called active from +8 up or from −8 down.
A short description of test [2]: probe aLefty1 binding on compound microarray – biochemical, small-molecule microarray, 635/667 nm fluorescence, primary screen (AID 1153).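 Note: score merges spot fluorescence with signal-to-noise ratio from the scanned slide images.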 As to conditions: higher = more signal.
Test [3] is described as follows: plasmodial surface anion channel blockers, osmotic lysis – cell-based, P. falciparum Indochina, OD700, 1 h, primary screen (AID 1154). As to conditions: P. falciparum Indochina infected RBC osmotic lysis, higher = more signal, called active from +8 up or from −8 down.
Test [4] in a line: plasmodial surface anion channel blockers, osmotic lysis – cell-based, P. falciparum Indochina, OD700, 2 h, primary screen (AID 1155).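 Note: lysis reports solute entry through the parasite surface anion channel PSAC.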 As to conditions: P. falciparum Indochina infected erythrocytes, higher = more signal, called active from +8 up or from −8 down.
Test [5] is described as follows: changes in parasitized red cell lysis, either direction – P. falciparum Indochina, OD700, 3 h, PSAC antagonist project, primary screen (AID 1156). The following applies: P. falciparum-infected erythrocytes, osmotic lysis, higher = more signal, called active from +8 up or from −8 down.
Test [6] is described as follows: plasmodial surface anion channel blockers, osmotic lysis – cell-based, P. falciparum Indochina, OD700, 18 h, primary screen (AID 1157). The following applies: P. falciparum Indochina infected erythrocytes, osmotic lysis OD700, 18 h; higher = more signal, called active from +8 up or from −8 down.
Test [7] in a line: S6 kinase pathway phospho-S6 level changes – cell-based, A549, cytoblot, luminescence, serum-stimulated, primary screen (AID 1158).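 Note: serum-stimulated A549 lung adenocarcinoma cells; signal is phosphorylated S6 detected by cytoblot immunostaining with HRP secondary.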 As to conditions: 5 h, higher = more signal.
The target of test [8] is NADPH oxidase 2 (Homo sapiens) (UniProt P04839). Put plainly: compounds shifting NOX2 Amplex Red fluorescence – cell-based, HEK293-NOX2, PMA-stimulated, NOX inhibitor project, primary screen (AID 1159). Note: test concentration not given here. As to conditions: 45 min, higher = more signal, called active from +8 up or from −8 down.
Test [9] has as its target NADPH oxidase 4 (Homo sapiens) (UniProt Q9NPH5). Put plainly: compounds shifting NOX4 Amplex Red fluorescence – cell-based, HEK293-NOX4, tetracycline-induced, NOX inhibitor project, primary screen (AID 1160). The following applies: HEK293-NOX4, Amplex Red H2O2 fluorescence, 45 min; higher = more signal, called active from +8 up or from −8 down.
The target in test [10] is NADPH oxidase 5 (Homo sapiens) (UniProt Q96PH1). Put plainly: compounds shifting NOX5 Amplex Red fluorescence – cell-based, HEK293-NOX5, NOX inhibitor project, primary screen (AID 1161). As to conditions: HEK293-NOX5, ionomycin, 45 min, higher = more signal.

Calls of active or inactive are those of the source.

NADPH oxidase 2 (Homo sapiens), sequence (P04839 whole entry, looked up): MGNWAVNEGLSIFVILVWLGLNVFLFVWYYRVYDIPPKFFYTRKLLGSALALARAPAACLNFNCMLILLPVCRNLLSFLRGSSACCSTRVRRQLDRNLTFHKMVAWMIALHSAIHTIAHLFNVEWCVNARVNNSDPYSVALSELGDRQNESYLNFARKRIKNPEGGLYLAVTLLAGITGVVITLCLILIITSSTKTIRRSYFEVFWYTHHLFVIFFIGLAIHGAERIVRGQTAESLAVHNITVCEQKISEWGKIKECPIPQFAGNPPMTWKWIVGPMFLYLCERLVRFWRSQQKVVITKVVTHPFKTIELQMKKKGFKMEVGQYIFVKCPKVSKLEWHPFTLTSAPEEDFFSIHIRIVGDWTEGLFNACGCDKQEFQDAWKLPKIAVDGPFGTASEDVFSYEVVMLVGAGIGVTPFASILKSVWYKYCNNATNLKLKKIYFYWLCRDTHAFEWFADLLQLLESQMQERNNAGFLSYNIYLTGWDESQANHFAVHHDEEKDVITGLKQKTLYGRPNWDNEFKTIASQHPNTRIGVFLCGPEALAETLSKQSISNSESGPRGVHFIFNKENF
NADPH oxidase 4 (Homo sapiens), sequence (Q9NPH5 whole entry, looked up): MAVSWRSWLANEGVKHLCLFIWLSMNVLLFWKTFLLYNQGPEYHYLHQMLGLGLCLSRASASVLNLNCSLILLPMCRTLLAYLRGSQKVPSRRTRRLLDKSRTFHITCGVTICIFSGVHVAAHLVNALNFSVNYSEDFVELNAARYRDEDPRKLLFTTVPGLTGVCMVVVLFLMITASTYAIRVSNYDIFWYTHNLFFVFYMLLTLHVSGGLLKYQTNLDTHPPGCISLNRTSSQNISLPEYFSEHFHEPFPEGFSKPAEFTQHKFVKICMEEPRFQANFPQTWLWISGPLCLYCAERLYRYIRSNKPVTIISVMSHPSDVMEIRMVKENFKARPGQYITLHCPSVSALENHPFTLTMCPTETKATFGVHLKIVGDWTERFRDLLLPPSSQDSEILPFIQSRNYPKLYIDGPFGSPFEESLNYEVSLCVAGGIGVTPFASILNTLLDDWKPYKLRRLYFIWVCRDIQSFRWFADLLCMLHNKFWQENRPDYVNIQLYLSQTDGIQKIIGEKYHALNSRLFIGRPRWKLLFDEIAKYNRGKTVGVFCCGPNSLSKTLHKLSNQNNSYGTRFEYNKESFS
NADPH oxidase 5 (Homo sapiens), sequence (Q96PH1 whole entry, looked up): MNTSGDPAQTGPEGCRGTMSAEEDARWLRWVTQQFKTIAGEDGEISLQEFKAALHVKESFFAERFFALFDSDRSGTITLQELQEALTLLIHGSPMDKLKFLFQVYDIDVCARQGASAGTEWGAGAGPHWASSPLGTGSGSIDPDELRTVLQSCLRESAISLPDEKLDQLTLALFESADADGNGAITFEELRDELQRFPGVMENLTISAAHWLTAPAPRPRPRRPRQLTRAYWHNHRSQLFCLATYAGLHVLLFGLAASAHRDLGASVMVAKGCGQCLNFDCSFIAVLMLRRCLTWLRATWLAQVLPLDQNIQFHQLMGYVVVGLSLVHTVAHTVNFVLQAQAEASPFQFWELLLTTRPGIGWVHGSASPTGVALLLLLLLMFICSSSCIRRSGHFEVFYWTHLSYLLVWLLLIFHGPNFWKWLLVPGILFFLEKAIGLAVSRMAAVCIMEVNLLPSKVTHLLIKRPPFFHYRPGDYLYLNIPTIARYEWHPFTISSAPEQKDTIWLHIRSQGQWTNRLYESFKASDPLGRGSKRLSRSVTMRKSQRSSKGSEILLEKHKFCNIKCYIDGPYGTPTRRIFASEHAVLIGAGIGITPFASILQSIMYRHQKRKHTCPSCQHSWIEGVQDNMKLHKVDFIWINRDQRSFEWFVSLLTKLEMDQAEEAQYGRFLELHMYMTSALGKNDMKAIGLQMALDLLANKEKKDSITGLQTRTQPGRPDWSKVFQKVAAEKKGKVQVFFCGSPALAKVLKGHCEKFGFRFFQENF

Take `O=C(CS)NCCCCCNC(=O)[C@H]1C[C@H]2C(=O)N[C@@H](Cc3ccccc3)C(=O)N2[C@H]1c1cccc(OCCO)c1`: the z-score was 1.77 (inactive) in [1]; 3.03 (inactive) in [3]; 0.724 (inactive) in test [4]; -2 (inactive) in [5]; 0.425 (inactive) in [6]; 0.9 in test [7]. The z-score in [8] was 1.69 (inactive); in [9] it was 1.34 (inactive); in test [10], 0.687. The same molecule yielded a composite z-score in test [2] of 0.373.
On to `COCCOC(=O)N1C(=O)[C@@]2(c3cc(C#CC4=CCCCC4)ccc31)[C@H](C(=O)N1CCN(c3ncccn3)CC1)[C@H]1C(=O)O[C@H](c3ccccc3)[C@H](c3ccccc3)N1[C@@H]2c1ccc(OCCO)cc1`, for which the z-score in test [1] is -0.0557 (inactive); in test [3], 5.23 (inactive); in [4] it was 1.85 (inactive); in test [5], 0.251 (inactive); in test [6], 0.657 (inactive); in test [7], 0.212. Besides, the results for the z-score in [8], in test [9] and in test [10] were 0.977 (inactive), 0.645 (inactive) and 0.934, respectively. Moreover, the composite z-score in test [2] came to 0.894.
As for `CCOC(=O)C1=CC[C@@H](c2cccc(Cl)c2)N(S(=O)(=O)c2ccc(C)cc2)[C@H]1c1ccc(C#N)cc1`, the z-score in test [1] is -1.41 (inactive); in test [3], 1.53 (inactive); in test [4], 1.34 (inactive); in test [5] it was 0.0178 (inactive); in [6], 0.729 (inactive); in [7] it was -0.438. For the same molecule, the results for the z-score in test [8], in test [9] and in test [10] were 0.827 (inactive), 1.2 (inactive) and 0.639, respectively. The composite z-score in test [2] is 0.514.
For the molecule `CN(C)CCCC[C@@H]1NC(=O)[C@@H]2C[C@H](C(=O)NCCCCCN)[C@H](c3ccc(O)cc3)N2C1=O`, the z-score in test [1] was 0.195 (inactive); in test [3], -0.327 (inactive); in test [4], 0.0694 (inactive); in test [5], 0.494 (inactive); in [6], -0.0676 (inactive); in [7] it was -0.431. The values for the z-score in [8], in test [9] and in test [10] were -0.487 (inactive), -0.159 (inactive) and 0.701, respectively. This molecule registered a composite z-score in [2] of -0.056.
In the case of `O=C1c2ccccc2[C@@]2(Cc3ccccc3N(Cc3ccccc3)C2=O)[C@H](c2ccc(CO)cc2)N1Cc1ccccc1C(F)(F)F`, the z-score in test [1] is 0.165 (inactive); in [3], 1.92 (inactive); in [4], -0.0022 (inactive); in test [5] it was 0.678 (inactive); in test [6], -0.112 (inactive); in [7], -0.106. Besides, the z-score in test [8] is -2.24 (inactive); in [9], 0.148 (inactive); in test [10] it was 1.77. Moreover, in [2], the composite z-score amounted to 0.152.
As for `COC(=O)[C@@]1(Cc2ccc(F)cc2)[C@H]2c3cc(C(=O)N4CCCC4)n(CCc4ccc(OC)c(Br)c4)c3C[C@H]2CN1C(=O)c1ccccc1`, the z-score was -0.71 (inactive) in test [1]; 7.48 (inactive) in [3]; 1.5 (inactive) in [4]; 0.248 (inactive) in test [5]; 1.33 (inactive) in test [6]; 0.0028 in test [7]. Also, the results for the z-score in test [8], in test [9] and in test [10] were 0.0756 (inactive), 0.742 (inactive) and 0.98, respectively. The composite z-score in [2] came out at 1.2.
Regarding `NC(=O)[C@@]1(CCS(=O)(=O)c2ccccc2)N=C(c2ccc(OCCCO)cc2)O[C@H]1c1ccccc1`, the z-score was 1.24 (inactive) in test [1]; 19.7 (active) in [3]; 2.48 (inactive) in test [4]; 1.4 (inactive) in [5]; -0.898 (inactive) in [6]; 2.09 in test [7]. Moreover, the z-score was -3.88 (inactive) in test [8], -1.85 (inactive) in test [9] and -1.61 in test [10]. In test [2], the composite z-score was determined as 0.254.
Consider `COc1ccc([Si](C)(C)[C@@H]2[C@@H](CC(=O)N3Cc4ccccc4C[C@H]3CO)O[C@]3(C(=O)N(Cc4cccc(N5C(=O)COc6ccccc65)c4)c4ccccc43)[C@H]2C)cc1`, for which the z-score in test [1] was 2.59 (inactive); in [3], 4.94 (inactive); in test [4], 1.18 (inactive); in test [5], -0.0434 (inactive); in [6], 0.208 (inactive); in test [7], 4.59. The z-score is -0.387 (inactive) in test [8], 0.518 (inactive) in test [9] and 0.827 in test [10]. This molecule also returned a composite z-score in test [2] of -0.286.
In the case of `CC(c1ccccc1)C(O)C1C=CC2C(=O)N(Cc3ccccc3)C(=O)C2N1n1cnnc1` (stereo not given), the z-score in [1] is -2.13 (inactive); in test [3] it was 1.78 (inactive); in test [4] it was 0.975 (inactive); in test [5], 0.0175 (inactive); in test [6], 0.929 (inactive); in [7] it was -0.396. For the same molecule, the figures for the z-score in test [8], in test [9] and in test [10] were -0.217 (inactive), -1.09 (inactive) and -1.02, respectively. In test [2], this molecule yielded a composite z-score of -0.13.
Consider `CCCNC(=O)[C@@]1(C)c2ccccc2C(=O)N(Cc2ccc(OC(F)(F)F)cc2)[C@H]1c1ccc(CO)cc1`, for which the z-score was 0.707 (inactive) in [1]; 7.17 (inactive) in test [3]; 0.699 (inactive) in test [4]; 2.41 (inactive) in [5]; 0.208 (inactive) in [6]; 0.0696 in test [7]. The z-score in test [8] is -1.07 (inactive); in test [9], 0.332 (inactive); in [10] it was 0.423. Further, the composite z-score in test [2] turned out to be 0.15.
On to `Oc1ccc2cc[n+](Cc3cccc(OC(F)(F)F)c3)cc2c1`, for which the z-score was 0.444 (inactive) in test [1]; 0.0313 (inactive) in [3]; -0.0655 (inactive) in [4]; 0.621 (inactive) in test [5]; -0.236 (inactive) in test [6]; -0.522 in [7]. Further, the z-score in test [8] is -1.93 (inactive); in test [9] it was -0.554 (inactive); in test [10], -0.3. In [2], the composite z-score was -0.606.
Take `COc1ccc([Si](C)(C)[C@H]2[C@H](CCO)O[C@@]3(C(=O)N(Cc4cccc(N5C(=O)c6cccc7cccc5c67)c4)c4ccccc43)[C@@H]2C)cc1`: the z-score in test [1] was 0.0084 (inactive); in test [3] it was 1.54 (inactive); in test [4] it was 2.2 (inactive); in test [5], 0.712 (inactive); in test [6], 1.31 (inactive); in [7] it was 1.26. Also, the z-score is -0.139 (inactive) in test [8], 0.61 (inactive) in test [9] and 1.6 in [10]. In addition, the composite z-score in test [2] was -0.012.
